Calls of active or inactive are those of the source. Calls follow the shape of the dose curve; as a rule, active = well fitted curve in the direction sought with a large enough effect; inactive = no such curve, though single readings can be large or run the other way.
Test: qHTS for small molecule inhibitors of Yes1 kinase: Counter Assay (AID 686950);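 also: no kinase present so only ADP-Glo detection of a fixed ADP amount is tested; luminescence from ADP-Glo reporting ADP in a fixed ATP and ADP mixture; 0% = DMSO wells with ATP plus ADP and -100% = ATP-only wells without ADP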
Conditions: series mostly up to 76.9 µM; activity change, negative = inhibition: at the top concentration
Method in brief: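 Enzyme-free ADP-Glo interference check: compounds were preincubated 20 min in buffer, then an ATP/ADP mix (0.08 mM ATP, 0.02 mM ADP final) was added for 60 min at room temperature before two-step ADP-Glo luminescence detection.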

Structure (SMILES) | activity change, negative = inhibition
Fc1ccc(Cl)cc1-c1nc(Nc2ccncc2)c2nccnc2n1 | 7.04% (inactive)
CC(=O)NC(C)c1ccc(Oc2ccc(OC(C)C)cc2)cc1 (stereo unspecified) | 0.466% (inactive)
CC(C)OC(=O)C1=CN(C(=O)c2ccc(F)c(F)c2)CC(C)(C)c2c1[nH]c1ccccc21 | 1.94% (inactive)
COc1ccc(-c2ccc3c(N4CCOC[C@H]4C)nc(N4CCOC[C@H]4C)nc3n2)cc1CO | 5.73% (inactive)
Cc1cc(-c2nnc3n2CCCCC3)c(C)n1-c1ccc(F)cc1 | -3.38% (inactive)
CN(C)c1ccc(Nc2nc(N)n(C(=O)c3c(F)cccc3F)n2)cc1 | 3.88% (inactive)
COc1ccc(-c2c(-c3ccc(O)cc3O)n[nH]c2C)cc1 | -0.396% (inactive)
Cc1ccc(-n2nc(C(C)(C)C)cc2NC(=O)Nc2ccc(OCCN3CCOCC3)c3ccccc23)cc1 | -4.74% (inactive)
COc1nc(-c2ccc3c(c2)OCO3)n(-c2ccc(NC(=O)CSc3ccccc3)cc2)n1 | -1.6% (inactive)
NC(=O)c1ccc(-c2nc(-c3ccc4c(c3)OCCO4)c(-c3ccccn3)[nH]2)cc1 | 4.54% (inactive)
C[C@H](NC(=O)Cc1cc(F)cc(F)c1)C(=O)N[C@@H]1C(=O)N(C)c2ccccc2-c2ccccc21 | 4.73% (inactive)
C[C@]12CC[C@H](O)CC1=CC[C@@H]1[C@H]2CC[C@]2(C)C(c3cccnc3)=CC[C@H]12 | 1.56% (inactive)
CN(C(=O)c1ccc(F)cc1C(F)(F)F)C1CCN(c2nnc(-c3ccnn3C)c3ccccc23)CC1 | 2.99% (inactive)
Nc1nccc(-c2ccc3noc(-c4ccc(Cl)cc4)c3c2)n1 | 1.22% (inactive)
CCc1cncnc1N1CCN(Cc2nc3ccc(C(F)(F)F)cc3[nH]2)CC1 | -0.439% (inactive)
CCN(c1ccccc1)c1cc(NC)[n+](C)c(C)n1 | 0.75% (inactive)
O=C1[C@H](Cc2ccc(O)cc2)N2C(=O)CCN(C(=O)NCc3ccccc3)[C@H]2CN1Cc1cccc2ccccc12 | 4.03% (inactive)
COc1cc(F)c(F)c(Nc2ccc(I)cc2F)c1NS(=O)(=O)C1(C[C@H](O)CO)CC1 | 1.61% (inactive)

Structure (SMILES) | activity change, negative = inhibition
Cc1ccccc1C(C(=O)NC1CCCC1)N(C(=O)Cn1cnc2ccccc21)c1cccc(F)c1 (stereo unspecified) | -0.61% (inactive)
CCCc1nc2c(C)cc(-c3nc4ccccc4n3C)cc2n1Cc1ccc(-c2ccccc2C(=O)O)cc1 | 5.75% (inactive)
CN[C@@H](C)C(=O)N[C@H]1CCCC[C@H]2CC[C@@H](C(=O)N[C@@H](c3ccccc3)c3cn(CCCCc4ccc(CCCCn5cc([C@@H](NC(=O)[C@@H]6CC[C@@H]7CCCC[C@H](NC(=O)[C@H](C)NC)C(=O)N76)c6ccccc6)nn5)cc4)nn3)N2C1=O | -3.6% (inactive)
O=C(C=Cc1ccc(/C=C/C(=O)Nc2ccc(C3=NCCN3)cc2)cc1)Nc1ccc(C2=NCCN2)cc1 | 0.448% (inactive)
N#Cc1ccc(C(c2ccc(C#N)cc2)n2cncn2)cc1 | -0.459% (inactive)
O=C1CCCC2=C1C(c1[nH]ncc1Cl)N=C(Nc1nc3ccccc3o1)N2 (stereo unspecified) | 0.183% (inactive)
C[C@@H]1CN(Cc2ccc(F)cc2)[C@@H](C)CN1C(=O)c1cc2c(C(=O)C(=O)N(C)C)cn(C)c2cc1Cl | -4.81% (inactive)
O=C(C1CC1)N1CC[C@@H](Cn2c(-c3ccc(-c4ccc5occc5c4)cc3)nc3cnccc32)C1 | 1.94% (inactive)
COc1ccc(COc2cc3oc(=O)c4cc(C(C)O)ccc4c3cc2OC)cc1 (stereo unspecified) | 1.3% (inactive)
COc1ccc2c3n(c(=NC(=O)c4cccnc4)nc2c1OC)CCN3 | 6.4% (inactive)
Nc1cccc(S(=O)(=O)N2CCCN(S(=O)(=O)c3ccc4c(c3)OCCO4)CC2)c1 | -0.315% (inactive)
CC1(C)CNc2cc(NC(=O)c3cccnc3NCc3ccncc3)ccc21 | 4.24% (inactive)
COc1cccc2cc(-c3nc(C4CCC(C(=O)O)CC4)n4ncnc(N)c34)[nH]c12 (stereo unspecified) | 7.56% (inactive)
O=C(Nc1cccnc1)N1CCC(Cc2cccc(Oc3ccc(C(F)(F)F)cn3)c2)CC1 | 3.25% (inactive)
CCCn1c(=O)c2[nH]c(C34CC5CC3C[C@@H](C5)C4)nc2n(CCC)c1=O | -5.56% (inactive)
O=S(=O)(N=Cc1c(O)ccc2ccccc12)c1cccs1 | -6.01% (inactive)
Cc1cc([C@@H](C)Nc2ccccc2C(=O)O)c2nc(N3CCOCC3)cc(=O)n2c1 | 5.91% (inactive)
COc1cc2nccc(Oc3ccc(NC(=O)NC4CC4)c(Cl)c3)c2cc1C(N)=O | -10.9% (inactive)

Source: PubChem BioAssay (NCATS)
